# Screens (PubChem)
# S-ASM inh – Inhibitors of Secretory Acid Sphingomyelinase (S-ASM): qHTS. placental ASM, HMU-PC fluorogenic substrate, 60 min. Potency, µM (doses to about 57.5 µM), usual class: inhibitors. 0.006% of 340,000 active. AID 504937, 2011
# Target sequence (P17405 47-631 limits assumed): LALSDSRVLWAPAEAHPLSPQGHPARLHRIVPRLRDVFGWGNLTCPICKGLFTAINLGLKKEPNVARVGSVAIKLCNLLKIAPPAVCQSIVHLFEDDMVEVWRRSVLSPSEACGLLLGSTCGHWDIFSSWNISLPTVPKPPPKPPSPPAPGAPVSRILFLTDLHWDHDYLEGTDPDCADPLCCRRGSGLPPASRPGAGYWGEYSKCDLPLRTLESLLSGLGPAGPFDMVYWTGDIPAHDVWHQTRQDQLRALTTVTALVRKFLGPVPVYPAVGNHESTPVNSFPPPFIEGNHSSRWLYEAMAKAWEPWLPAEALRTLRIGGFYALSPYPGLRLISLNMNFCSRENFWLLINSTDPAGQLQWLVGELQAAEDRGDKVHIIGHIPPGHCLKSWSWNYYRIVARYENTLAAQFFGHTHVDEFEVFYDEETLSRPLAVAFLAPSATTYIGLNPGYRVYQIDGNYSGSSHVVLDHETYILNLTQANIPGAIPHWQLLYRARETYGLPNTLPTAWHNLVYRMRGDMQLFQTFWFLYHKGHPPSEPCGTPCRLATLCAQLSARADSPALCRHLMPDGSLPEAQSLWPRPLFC
#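 Steps: dispense placental human ASM, pin compound, wait 10 min at room temperature, add HMU-PC0 substrate at 9 uM final, incubate 60 min at 37 °C, add stop solution raising pH to 10, read fluorescence.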
# IL1B secr inh – qHTS for Inhibitors of Inflammasome Signaling: IL-1-beta AlphaLISA Primary Screen. THP-1 LPS/ATP IL-1B secretion, AlphaLISA, 16 h; active compounds read low. activity change, % at 57.5 µM. 4.7% of 360,000 active; in the data active = activity change below about -50%; inconclusive = mostly about -30% to -49%
#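 Secreted IL-1B measured by AlphaLISA bead assay after 16 h compound exposure of THP-1 cells; compounds (final up to 57.5 uM) added 1 h before LPS (250 ng/mL) and ATP (1.25 mM) stimulation; lower signal means less secretion.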
# HepG2 tox – qHTS for Inhibitors of TGF-b: Cytotox Counterscreen | Potency, µM (titrated, usually from 46.1 µM), usual class: cytotoxic | HepG2 CAGA-GFP viability, ATP luminescence, 18 h | 0.76% of 410,000 active
#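 HepG2 CAGA-GFP cells (1000/well, DMEM with 1% FBS) received compound, then TGF-beta at 500 pg/mL final, and were incubated 18 hours at 37 degrees C. Viability was read by CellTiter-Glo luminescence. Media-only wells were set as complete cell-killing and DMSO as no toxicity.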
# TDP1 cell CPT – qHTS for Inhibitors of human tyrosyl-DNA phosphodiesterase 1 (TDP1): qHTS in cells in presence of CPT | chicken DT40 Tdp1-/-;hTDP1 cells + 20 nM CPT, ATP luminescence, 48 h | Potency, µM (series often up to 46.2 µM), most hits filed as inhibitors | 12% of 420,000 active | AID 686979, 2013; note: nearly all actives have a fitted effect of over 55% in size
#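 Chicken DT40 Tdp1-/- cells stably complemented with human TDP1 were seeded at 400 cells/well in medium containing 20 nM camptothecin, exposed to pin-transferred compounds, and grown at 37 °C for at least 48 hr. Viability was read as ATP luminescence.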
# TGFb SMAD3 inh – qHTS for Inhibitors of TGF-b | HepG2 CAGA-GFP TGF-b/SMAD3 reporter, GFP fluorescence, 18 h; TGF-beta stimulated, 500 pg/mL final | 1.2% of 410,000 active | AID 588855, 2011 | Potency, µM (highest dose often 46.1 µM), hits mostly inhibitors; note: nearly all actives have a fitted effect of over 65% in size
#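 Using HEPG2 CAGA-GFP reporter cells at 1000 cells/well, we pinned test compounds, stimulated with recombinant TGF-beta (500 pg/mL final) and measured total well GFP after 18 h.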
# TDP1 cell noCPT – qHTS for Inhibitors of human tyrosyl-DNA phosphodiesterase 1 (TDP1): qHTS in cells in absence of CPT. DT40 Tdp1-/- hTDP1 cells, no CPT, ATP luminescence, 48 h. Potency, µM (series often up to 46.2 µM), usual class: inhibitors. 15% of 420,000 active. AID 686978, 2013; note: nearly all actives have a fitted effect of over 55% in size
#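 Growth of hTDP1-complemented DT40 Tdp1-knockout cells is measured by ATP luminescence after at least 48 hr compound exposure at 37 °C, with DMSO substituting for the 20 nM CPT used in the parallel screen.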
# Numbers stand for hits; i = inactive; ? = inconclusive; nt = no result shown; ! = a repeat was not active; [ ] = remark or other dose. Most compounds without a hit are left out; they make up all but 19% or so of the library. Unless noted, calls come from the whole dose curve; as a rule, active = well fitted curve in the direction sought with a large enough effect; inconclusive = small, poorly fitted or top-dose-only effect, or another doubt; inactive = no such curve, though single readings can be large; an effect the other way counts as inactive or inconclusive.
SMILES,S-ASM inh,IL1B secr inh,HepG2 tox,TDP1 cell CPT,TGFb SMAD3 inh,TDP1 cell noCPT
COc1ccc(CNCc2c(C(=O)O)n(Cc3ccc(F)cc3)c3cc(C)ccc23)cc1OC,nt,nt,i,21µM,i,23µM
Cc1ccc2nc(NC(=O)c3ccco3)sc2c1,i,i,i,?,?,8.2µM
Cc1cccc(-n2c(C)cc(C=C3C(=O)c4ccccc4C3=O)c2C)c1,i,-58,i,?,i,13µM
CCOc1ccc(Nc2c(S(=O)(=O)c3ccccc3)cnc3ccc(CC)cc23)cc1,nt,nt,i,?,11µM,?
CSc1ccc(CNCc2c(C(=O)O)c(C)n(Cc3ccc(F)cc3Cl)c2C)cc1,nt,nt,i,?,i,i
COc1cc(-c2nnc(NC(=O)CCS(=O)(=O)c3ccc(F)cc3)o2)cc(OC)c1OC,i,i,i,?,?,18.4µM
O=C(NNC(=S)Nc1ccc(Cl)cc1)c1ccccc1OC(F)F,i,i,i,?,14.1µM,23.1µM
COc1cccc(C(c2sc3nc(-c4ccco4)nn3c2O)N2CCC(C)CC2)c1 (stereo not drawn),nt,nt,i,i,i,i
O=C(NCc1nc2ccccc2[nH]1)C1=C[C@H](c2ccc(C(F)(F)F)cc2)C[C@H](OCc2ccc(CO)cc2)O1,i,?,i,?,11.2µM,?
CCCOc1c(Cl)cc(C(=O)N(Cc2cccc(OC)c2)C2CCS(=O)(=O)C2)cc1Cl (stereo not drawn),nt,nt,i,?,?,?
COc1ccc(NC(=O)c2cccc(S(=O)(=O)N3CCOCC3)c2)cc1,i,i,i,i,i,i
CCOC(=O)C1=C(C)N(c2ccccc2)C(=O)/C1=C\c1ccco1,i,-58.6,i,?,i,?
CCCCn1c(/C=C/c2ccco2)nc2ccccc21,i,i,i,18µM,i,?
CCCCn1c(N)c(N(CCOC)C(=O)c2cccc(S(=O)(=O)N3CCCCCC3)c2)c(=O)[nH]c1=O,i,i,i,i,i,i
CS(=O)(=O)N1CCc2cc(C(=O)N3CCN(c4ccc(F)cc4)CC3)ccc21,i,i,i,?,i,20.6µM
Cc1nnc(SCC(=O)N2CCN(S(=O)(=O)c3ccccc3)CC2)s1,i,i,i,i,?,i
Cc1c(C(=O)Nc2ccc(F)cc2F)oc2c1-c1nn(Cc3c(F)cccc3Cl)cc1CC2,nt,nt,i,?,i,?
CCCCn1c(SCC(=O)c2ccc3c(c2)NC(=O)CO3)nc2cc(S(N)(=O)=O)ccc21,i,i,i,?,i,?
CSc1cnn(CCC#N)c(=O)n1,nt,i,nt,i,nt,i
COc1ccc(CC(=O)NC(c2ccccc2)c2ccc(C)cc2)c(OC)c1 (stereo not drawn),i,i,i,?,i,18µM
COc1ccc(NC(=O)c2cc(S(=O)(=O)N3CCCCC3)c[nH]2)cc1,i,i,i,i,i,i
Cc1ccn2c(-c3csc(NCc4ccco4)n3)c(C)nc2c1,i,i,i,15µM,i,18µM
O=c1c2ccccc2nc2c3ccccc3c3nncn3n12,i,i,i,7.3µM,i,5.2µM
CCc1nc(N2CCN(S(=O)(=O)c3ccc(Br)cc3)CC2)c2c(C)c(C)sc2n1,i,i,i,?,?,23µM
Cc1ccc(SC(=O)COc2ccccc2C)cc1,i,i,i,13µM,i,?
SMILES,S-ASM inh,IL1B secr inh,HepG2 tox,TDP1 cell CPT,TGFb SMAD3 inh,TDP1 cell noCPT
CCS(=O)(=O)Nc1ccc(C2=NN(S(=O)(=O)CC)C(c3cccs3)C2)cc1 (stereo not drawn),i,i,i,i,i,i
Cc1cccn2c(=O)c(C(=O)N3CCN(c4ccc(Cl)cc4)CC3)cnc12,nt,nt,i,?,i,?
Cc1[nH]c2ccccc2c1C(=O)C(C)OC(=O)C1CCC1 (stereo not drawn),i,i,i,i,i,i
COc1cccc(CCNc2ncnc3sc(C(=O)N4CCN(C)CC4)c(C)c23)c1,nt,nt,nt,i[9.04 µM],nt,i
O=c1ccn(-c2cccc(C(F)(F)F)c2)nc1-c1ccn(-c2ccccc2F)n1,i,i,i,?,i,?
COc1ccc(CN2CCN(C(=O)C3CCC(CNS(=O)(=O)c4ccc(C)cc4)CC3)CC2)c(OC)c1OC (stereo not drawn),i,i,i,?,?,20.6µM
Cc1ccc(CNC(=O)C2CC(c3cccc(F)c3)=NO2)cc1 (stereo not drawn),i,i,i,i,i,i
O=C(Cn1c(-c2cccs2)cc2ccccc21)NCCCN1CCN(c2cccc(Cl)c2)CC1,nt,nt,i,?,12.6µM,16.4µM
CC(C)(C)CC(C)(C)NC(=S)NC1CCN(Cc2ccccc2)CC1,i,-104,i,5.2µM,?,4.6µM
Cc1ccc(-c2c(C)cc3oc(=O)cc(-c4ccccc4)c3c2C)cc1,i,i,i,?,i,23µM
CC(C)C[C@H](NC(=O)OCC1c2ccccc2-c2ccccc21)C(=O)O,i,i,i,i,i,i
CCOC(=O)c1c(NC(=O)CN2C(=O)NC3(CCCCC3C)C2=O)sc(C)c1CC (stereo not drawn),i,i,i,?,?,?
Cc1cc(Cl)c(S(=O)(=O)NC2CCCCC2)cc1OCC(=O)Nc1nncs1,i,i,i,25.9µM,i,23.1µM
CC1(C(=O)NS(=O)(=O)c2cccc(OC(F)F)c2)CCN1C(=O)CC1CCCC1 (stereo not drawn),nt,i,i,i,i,i
O=C(/C=C/c1ccccc1)c1cc(Br)ccc(=O)c1O,i,-59,i,3.7µM,16µM,4.6µM
O=C(NC(=S)Nc1cc(C(F)(F)F)ccc1N1CCOCC1)c1ccco1,i,?,i,?,i,?
CC1C(=O)N(Cc2cn(Cc3ccco3)nn2)CCS(=O)(=O)N1Cc1ccc(-c2ccc(Cl)c(Cl)c2)cc1 (stereo not drawn),nt,-51.4,i,14.6µM,?,8.2µM
CCN(CC)CCNC(=O)c1cc2c(=O)n(C)c3cc(Cl)ccc3c2s1,nt,nt,i,?,i,20.6µM
CCCCc1ccc(-n2nc3cc(C)c(NC(=O)Cc4ccccc4)cc3n2)cc1,nt,nt,i,i,i,i
